Experimental data as given in PubChem BioAssay (Tox21).
“And” between values parts separate entries of the source, which are not always exact repeats. Identical values can stand only once. A number with no mark means an inactive call. The source made the active and inactive calls. Unless noted, calls come from the whole dose curve.

Target: Estrogen receptor (Homo sapiens) (UniProt P03372)
Assay: qHTS assay to identify small molecule antagonists of the estrogen receptor alpha (ER-alpha) signaling pathway (AID 743069; active = well fitted curve in the direction sought with a large enough effect in the signal ratio in the repeat runs, not every such curve was filed as active; inconclusive = weak or mixed curves, or effect the other way; inactive = no such curve, though single readings can be large or run the other way; the % refers to the signal ratio)
Conditions: HEK293 ER-alpha-UAS-bla, beta-lactamase ratio, antagonist mode; series mostly up to 69.4 µM; activity, negative = inhibition: at the top concentration
In short: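 Fluorescence intensity from a beta-lactamase FRET substrate served as the read-out. Cells: HEK293 with stably integrated ER-alpha-UAS-bla reporter. Agonist 17beta-estradiol was co-added with compounds; incubation 18 hr at 37C, substrate 2 hr at room temperature.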
% is set by controls: 0 for no effect and ±100 for the full control effect; potency is the fitted concentration of half-maximal effect.

Chain of Estrogen receptor (Homo sapiens) (P03372 whole entry, looked up): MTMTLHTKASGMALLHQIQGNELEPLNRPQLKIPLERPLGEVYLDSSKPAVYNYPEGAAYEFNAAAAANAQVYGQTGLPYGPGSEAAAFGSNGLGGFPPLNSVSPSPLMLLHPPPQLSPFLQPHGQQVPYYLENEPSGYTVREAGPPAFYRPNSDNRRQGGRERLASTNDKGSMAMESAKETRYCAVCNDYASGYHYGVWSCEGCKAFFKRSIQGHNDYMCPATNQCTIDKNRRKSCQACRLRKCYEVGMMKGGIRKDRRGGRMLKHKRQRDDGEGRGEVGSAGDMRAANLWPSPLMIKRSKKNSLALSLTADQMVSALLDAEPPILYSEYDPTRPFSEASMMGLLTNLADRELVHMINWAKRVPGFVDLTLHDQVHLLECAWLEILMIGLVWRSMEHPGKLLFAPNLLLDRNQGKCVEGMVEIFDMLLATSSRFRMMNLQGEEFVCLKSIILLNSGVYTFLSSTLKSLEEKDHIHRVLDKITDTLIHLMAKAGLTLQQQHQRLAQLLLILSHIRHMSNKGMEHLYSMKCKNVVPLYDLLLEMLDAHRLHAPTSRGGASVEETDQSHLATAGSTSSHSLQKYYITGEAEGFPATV

SMILES	Potency	activity, negative = inhibition
CCCCCCCCCCCCCCCC(=O)OC[C@H](O)[C@H]1OC(=O)C(O)=C1O	inactive	–
Oc1ccc(N=Nc2ccccc2)cc1	39.4 µM [inconclusive] (active)	–
CCCCCCCCCCCC[N+](C)(C)CCCCCCCCCCCC	–	-18.5%
CC(C)=CCOc1ccc(/C=C/C(=O)c2ccc(OCC=C(C)C)cc2OCC(=O)O)cc1	16.9 µM [inconclusive] (active)	–
CCCCC(CC)COP(=O)(O)OCC(CC)CCCC (stereo unspecified)	4.36 µM [inconclusive] (active)	–
CCCCCOC(=O)CCCC	–	-17.2%
CCc1cc(Cc2cc(CC)c(N)c(CC)c2)cc(CC)c1N	38.9 µM [inconclusive] (active)	–
O=c1[nH]sc2ccccc12	–	-20.6%

Test system: not listed separately
Assay: qHTS assay to identify small molecule antagonists of the estrogen receptor alpha (ER-alpha) signaling pathway - cell viability counter screen (AID 743074); note: nearly all actives have a fitted effect of over 45% in size
Conditions: ERalpha-bla HEK293 viability, CellTiter-Glo luminescence, 18 h; series mostly up to 69.4 µM; activity, negative = cytotoxicity: at the top concentration

SMILES	Potency	activity, negative = cytotoxicity
CCCCCCCCCCCC(=O)NCCCN(C)C	49 µM (active)	–
CCOC(=O)c1nc(C(Cl)(Cl)Cl)n(-c2ccc(Cl)cc2Cl)n1	–	-26.5%
CCCCCCCCCCCCCCCC(=O)OC[C@H](O)[C@H]1OC(=O)C(O)=C1O	inactive	–
c1cc(C(c2ccc(OCC3CO3)cc2)c2ccc(OCC3CO3)cc2)ccc1OCC1CO1 (stereo unspecified)	–	-20.6%
CC(C)OC(=O)c1cc2c(OCC(O)CNC(C)(C)C)cccc2[nH]1 (stereo unspecified)	–	-12.1%
CC[C@H]1O[C@]2(CC[C@@H]1C)C[C@@H]1C[C@@H](C/C=C(\C)C[C@@H](C)/C=C/C=C3\CO[C@@H]4[C@H](O)C(C)=C[C@@H](C(=O)O1)[C@]34O)O2	43.3 µM (active)	–
CC(C)(C)c1ccc(C(=O)CCCN2CCC(OC(c3ccccc3)c3ccccc3)CC2)cc1	23.9 µM (active)	–
CCCCN(CCCC)c1ccc(C(=O)c2ccccc2C(=O)O)c(O)c1	49.4 µM (active)	–
CCCC(c1cc(C(C)(C)C)c(O)cc1C)c1cc(C(C)(C)C)c(O)cc1C	19.7 µM (active)	–
CN(C/C=C/C#CC(C)(C)C)Cc1cccc2ccccc12	–	22.2%
O=C(Nc1ccc(Oc2ccc(Cl)cc2)c(Cl)c1)c1cc(I)cc(I)c1O	6.01 µM (active)	–
N=C1N=C(N)c2ccccc21	–	-19.1%
CCN(CC)CCCC(C)Nc1c2ccc(Cl)cc2nc2ccc(OC)cc12 (stereo unspecified)	–	-15.3%
Cc1nc(-c2ccc3c(c2)CCN(CCC2CCC(NC(=O)/C=C/c4ccc(F)cc4)CC2)CC3)no1 (stereo unspecified)	–	-10.2% [at 32.6 µM]
CN(C)c1ccc(C2(c3ccc(N(C)C)cc3)OC(=O)c3cc(N(C)C)ccc32)cc1	–	-11.7%
CCCCCCCCCCCC[N+](C)(C)CCCCCCCCCCCC	24.5 µM (active)	–
CC1(C)CCC(C)(C)c2cc(C(=O)Nc3ccc(C(=O)O)cc3)ccc21	–	-11.4%
CC(C)=CCOc1ccc(/C=C/C(=O)c2ccc(OCC=C(C)C)cc2OCC(=O)O)cc1	–	8.89%
Oc1ccc2cc(SSc3ccc4cc(O)ccc4c3)ccc2c1	–	-20.9%
CCCCC(CC)COP(=O)(O)OCC(CC)CCCC (stereo unspecified)	39 µM (active)	–
O=C(Nc1cccc(C(F)(F)F)c1)c1cc(Br)cc(Br)c1O	1.34 µM (active) and 977 nM (active)	–
CCCCCOC(=O)CCCC	–	26.2%
Clc1ccc2n[nH]nc2c1	–	-6.03%
CCCCCCCCS(=O)C(C)Cc1ccc2c(c1)OCO2 (stereo unspecified)	–	-24.8% [at 79.1 µM]
NNc1nc(-c2ccc([N+](=O)[O-])cc2)cs1	15.5 µM (active)	–
O=c1[nH]sc2ccccc12	–	-14.4%
CNCc1cc(F)ccc1Oc1ccc(Cl)c(Cl)c1	–	-21.5%
C/C=C1/C(=O)C[C@H]2[C@@H]3CCC4=CC(=O)CC[C@]4(C)[C@H]3CC[C@]12C	–	-10.5%
